These results are taken from PubChem BioAssay (Tox21).

Records with an inconclusive call do not appear. A number with no mark means an inactive call. Active and inactive are the calls of the source. Calls come from the whole dose curve; as a rule, active = well fitted activation curve with a large enough effect in the signal ratio in the repeat runs (not every such curve was filed as active); inconclusive = weak or mixed curves, or effect the other way; inactive = no such curve, though single readings can be large or run the other way; the % refers to the signal ratio.
% is set by controls: 0 for no effect and ±100 for the full control effect.

Sequence of Glucocorticoid receptor (Homo sapiens) (P04150 whole entry, looked up): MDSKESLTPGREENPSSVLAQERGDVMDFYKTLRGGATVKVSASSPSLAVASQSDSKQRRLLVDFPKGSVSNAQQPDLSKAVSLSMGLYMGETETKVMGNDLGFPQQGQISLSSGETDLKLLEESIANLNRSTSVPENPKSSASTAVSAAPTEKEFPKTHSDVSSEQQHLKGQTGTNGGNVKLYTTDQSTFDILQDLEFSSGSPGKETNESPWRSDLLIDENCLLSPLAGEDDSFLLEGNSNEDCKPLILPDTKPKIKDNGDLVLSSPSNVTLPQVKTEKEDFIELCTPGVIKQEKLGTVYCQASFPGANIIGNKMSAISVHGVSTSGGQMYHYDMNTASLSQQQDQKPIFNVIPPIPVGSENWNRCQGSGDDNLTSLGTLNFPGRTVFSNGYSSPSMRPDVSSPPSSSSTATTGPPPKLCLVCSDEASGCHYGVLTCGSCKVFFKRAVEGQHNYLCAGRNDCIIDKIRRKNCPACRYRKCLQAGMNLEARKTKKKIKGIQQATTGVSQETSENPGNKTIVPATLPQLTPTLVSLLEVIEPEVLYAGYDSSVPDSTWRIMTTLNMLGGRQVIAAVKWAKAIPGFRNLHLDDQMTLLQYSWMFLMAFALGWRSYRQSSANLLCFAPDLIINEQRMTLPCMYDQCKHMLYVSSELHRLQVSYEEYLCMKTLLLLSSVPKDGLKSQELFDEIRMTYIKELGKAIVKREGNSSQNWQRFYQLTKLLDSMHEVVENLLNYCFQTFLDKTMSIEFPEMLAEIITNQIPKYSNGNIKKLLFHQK

This test has as its target Glucocorticoid receptor (Homo sapiens) (UniProt P04150). Description: qHTS assay to identify small molecule agonists of the glucocorticoid receptor (GR) signaling pathway (AID 720691). The settings on record: GR-bla HeLa, beta-lactamase reporter ratio, 18 h; series mostly up to 62.4 µM; activation: at the top concentration. From the text:
U.S. Tox21 Program National Center for Advancing Translational Sciences [NCATS] NIH Chemical Genomics Center [NCGC] U.S. Environmental Protection Agency [EPA] National Institutes of Environmental Health Sciences [NIEHS] National Toxicology Program [NTP] U.S. Food and Drug Administration [FDA] Tox21 Assay Overview: The Glucocorticoid receptor (GR) is one of the members of the nuclear receptor family of ligand-dependent transcription factors. GR plays a critical role in carbohydrate, protein and lipid metabolisms and programmed cell death. CellSensor GR-bla HeLa cell line (Invitrogen) contains a beta-lactamase reporter gene under the control of the glucocorticoid response element stably integrated into HeLa cells, a cervical cancer cell line that expresses glucocorticoid receptor. The activation of the reporter gene under culture conditions can be detected by fluorescence intensity. This cell line has been used to screen the Tox21 10K compound library and to identify the compounds that activate the GR signaling.
Tox21 Assay Protocol Summary: The GR-bla HeLa cells were dispensed at 1500 cells/6 ul/well in 1536-well black wall/clear bottom plates using a Multidrop Combi (ThermoFisher Scientific, Waltham, MA) dispenser. After the assay plates were incubated at a 37 C/5% CO2 incubator for 4 hours, 23 nL of compounds dissolved in DMSO, positive controls or DMSO only was transferred to the assay plate by a pintool station (Kalypsys, San Diego, CA). The plates were incubated at 37 C for 18 hours. After 1 uL of LiveBLAzerTM B/G FRET substrate was added using a Flying Reagent Dispenser (Aurora Discovery, San Diego, CA), the plates were incubated at room temperature for 2 hours, and fluorescence intensity was measured by an Envision plate reader (PerkinElmer, Shelton, CT).
A general note: In qHTS, concentration-response curves come from the screen itself.
As for `O=C1C(c2[nH]c3ccccc3c2O)=Nc2ccccc21`, the outcome was inactive.
Regarding `CC(C)OP(=O)(CP(=O)(OC(C)C)OC(C)C)OC(C)C`, the “activation” value was 3.9%.
With `CCCCCCCCCCCCCCCCO`, the outcome was inactive.
On to `CC(=O)OCc1ccccc1`, for which the outcome was inactive.
Regarding `N#Cc1ccccc1`, the result was inactive.
Take `O=C(O)c1ccc(C(=O)O)c(C(=O)O)c1`: the result was inactive.
With `O=S(=O)(O)c1ccc(N=Nc2c(O)ccc3cc(S(=O)(=O)O)ccc23)cc1`, the outcome was inactive.
`COc1ccc(C)cc1N`: the result was inactive.
The same measure, in the same setting: to `CC(=O)Oc1ccc(C)cc1` belongs “inactive”.
Still for that read-out and setting: to `O=C(O)c1ccccc1C(=O)O` belongs “inactive”.
Turning to `COc1ccc(OC)cc1`, the outcome was inactive.
With `CC(CCO)CC(C)(C)C` (stereo not given), the outcome was inactive.
`Nc1nc(N)nc(-c2ccccc2)n1`: the outcome was inactive.
In the case of `O=C(O)Cn1c(=O)n(Cc2ccc(Br)cc2F)c(=O)c2ccc(Cl)cc21`, the “activation” value is -7.75%.
As for `CC(C)(Oc1ccc(CCNC(=O)c2ccc(Cl)cc2)cc1)C(=O)O`, the result was inactive.
Turning to `Cc1ccc(C(C)C)c(O)c1`, the outcome was inactive.
On to `CCCCC(C=O)CC` (stereo not given), for which the outcome was inactive.
Still for that read-out and setting: next, `CCCCCCCCCCCC(=O)OC`: “inactive”.
For the compound `O=C(O)c1ccc(S(=O)(=O)N(Cl)Cl)cc1`, the result was inactive.
Same read-out and setting: to `CC(CCl)OP(=O)(OC(C)CCl)OC(C)CCl` (stereo not given) belongs “inactive”; to `C=CC[N+](C)(C)CC=C`, “inactive”; to `CN(C)CCOC(=O)COc1ccc(Cl)cc1`, “inactive”.
Same read-out and setting: next, `CCCCCCC=O`: “inactive”; `C=C(C)CNCC`: “inactive”; `CN(C)c1ccc(Cc2ccc(N(C)C)cc2)cc1`: “inactive”.
Still for that read-out and setting: to `CCO[Si](CCC#N)(OCC)OCC` belongs “inactive”; to `COc1ccc([N+](=O)[O-])cc1N`, “inactive”; to `CC(C)(C)c1cc(Cc2cc(C(C)(C)C)c(O)c(C(C)(C)C)c2)cc(C(C)(C)C)c1O`, “inactive”.
For the compound `COC(=O)c1cccnc1`, the result was inactive.
Still for that read-out and setting: next, `CNC(=O)Oc1ccc2c(c1)[C@]1(C)CCN(C)[C@@H]1N2C`: “inactive”; `O=S(=O)(O)c1ccccc1`: “inactive”.
Turning to `CC1(C)CC(N)CC(C)(CN)C1` (stereo not given), the result was inactive.
Regarding `CNC(=S)N(C)C`, the outcome was inactive.
Consider `CCCCCCCCCCO`, for which the outcome was inactive.
The same measure, in the same setting: to `CC(C)c1cccc(C(C)C)c1` belongs “inactive”; to `Cc1ccc([N+](=O)[O-])cc1S(=O)(=O)O`, “inactive”.
Turning to `Cc1ccc2ncccc2c1`, the result was inactive.
With `N[C@H](Cc1c[nH]c2ccccc12)C(=O)O`, the result was inactive.
In the case of `c1ccc2c(c1)Cc1ccccc1-2`, the result was inactive.
For `c1ccc(Oc2ccccc2)cc1`, the outcome was inactive.
